Rows were chosen to be rich in hits. Some 4.8% of all compounds tested hit in one or more screens of this group.
ATXN2 expr inh = Primary qHTS for Inhibitors of ATXN expression. 360,000 compounds, 0.72% hits. HEK-293 ATXN2-luciferase reporter, luminescence, 24 h. Potency, µM (highest dose often 57 µM), for the others: top-dose activity change, negative = inhibition, actives largely listed as inhibitors. AID 1745845, 2022; note: potency is the fitted concentration of half-maximal effect; % is set by controls: 0 for no effect and ±100 for the full control effect; nearly all actives have a fitted effect of over 55% in size
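ATXN2-luciferase reporter cells (luciferase flanked by upstream and downstream ATXN2 gene portions) were treated 24 h at 37 °C with compounds at up to 57 uM. SteadyGlo luminescence gave expression; GF-AFC fluorescence gave viability.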
S2 tox = Viability Counterscreen for Primary qHTS for Inhibitors of ATXN expression. 400,000 compounds, 0.49% hits. S2 cells (HEK-293 line with an ATXN2-luciferase reporter) viability, CellTiter-Fluor protease fluorescence, 24 h. Potency, µM (doses to about 56.7 µM), most hits filed as cytotoxic; note: potency is the fitted concentration of half-maximal effect; nearly all actives have a fitted effect of over 40% in size
D3 ag = qHTS of D3 Dopamine Receptor Agonist: qHTS | D(3) dopamine receptor (Homo sapiens), P35462 | D3R DiscoveRx beta-arrestin cells, luminescence, 90 min | max activation, % | 410,000 compounds, 0.58% hits | AID 652048, 2013; in the data active = max activation above about 30%; note: 0% is about no effect
Target sequence (P35462 whole entry, looked up): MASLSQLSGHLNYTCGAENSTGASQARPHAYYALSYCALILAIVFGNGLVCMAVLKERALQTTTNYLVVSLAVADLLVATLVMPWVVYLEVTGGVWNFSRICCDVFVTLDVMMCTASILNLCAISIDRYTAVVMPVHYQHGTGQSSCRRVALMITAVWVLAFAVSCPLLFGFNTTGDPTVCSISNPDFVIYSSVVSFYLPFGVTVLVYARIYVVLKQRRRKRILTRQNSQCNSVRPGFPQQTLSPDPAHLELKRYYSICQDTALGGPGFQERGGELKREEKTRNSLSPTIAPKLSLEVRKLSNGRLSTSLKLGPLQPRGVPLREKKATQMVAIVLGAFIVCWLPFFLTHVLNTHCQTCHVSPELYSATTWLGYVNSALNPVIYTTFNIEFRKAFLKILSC
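Agonist mode: compounds and dopamine controls were applied to plated cells for 90 min at 37 degrees C after an overnight attachment at 1500 cells/well. Luminescent read-out followed 30 - 60 minutes at room temperature with DiscoveRx detection reagent.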
D3 antag = qHTS of D3 Dopamine Receptor Antagonist: qHTS | D(3) dopamine receptor (Homo sapiens), P35462 | D3R cells, DiscoveRx beta-arrestin luminescence, antagonist mode; active compounds read low | max response, negative = inhibition, % | 360,000 compounds, 2.5% hits; in the data active = max response below about -50%; inconclusive = no clear call, values can overlap the other calls; note: % is set by controls: 0 for no effect and ±100 for the full control effect
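Cells plated overnight at 1500 cells/well, then exposed to library compounds with dopamine controls for 90 minutes at 37 degrees C. DiscoveRx reagent added for 30–60 minutes at room temperature; luminescence read, quantitative HTS format.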
HepG2 tox = qHTS for Inhibitors of TGF-b: Cytotox Counterscreen | HepG2 CAGA-GFP viability, ATP luminescence, 18 h | Potency, µM (top dose mostly 46.1 µM), without a hit: top-dose activity change, negative = cytotoxicity, usual class: cytotoxic | 410,000 compounds, 0.76% hits | AID 588856, 2011; note: potency is the fitted concentration of half-maximal effect
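CellTiter-Glo luminescence gave cytotoxicity after 18 hours at 37 degrees C. The cells were HepG2 CAGA-GFP in 1% FBS DMEM, stimulated with 500 pg/mL TGF-beta after compound addition. %Activity was normalised to no-cell wells (complete cell-killing) and DMSO (no toxicity), and curves were fitted and classified.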
TGFb SMAD3 inh = qHTS for Inhibitors of TGF-b. HepG2 CAGA-GFP TGF-b/SMAD3 reporter, GFP fluorescence, 18 h; TGF-beta stimulated, 500 pg/mL final. Potency, µM (series often up to 46.1 µM), inactives show top-dose activity, negative = inhibition, actives largely listed as inhibitors. 410,000 compounds, 1.2% hits. AID 588855, 2011; note: potency is the fitted concentration of half-maximal effect; % is set by controls: 0 for no effect and ±100 for the full control effect; nearly all actives have a fitted effect of over 65% in size
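HEPG2 CAGA-GFP cells (1000/well, DMEM with 1% FBS) were pre-incubated 2 h at 37 degrees C, given compound by pin tool, then stimulated with TGF-beta at 500 pg/mL final for 18 h before per-cell GFP fluorescence imaging.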
* hit, by the source's call; i = inactive; ? = inconclusive; / = not tested or not shown; [ ] = another dose, or the depositor's remark. Unless noted, calls come from the whole dose curve; as a rule, active = well fitted curve in the direction sought with a large enough effect; inconclusive = small, poorly fitted or top-dose-only effect, or another doubt; inactive = no such curve, though single readings can be large; an effect the other way counts as inactive or inconclusive.

SMILES	ATXN2 expr inh	S2 tox	D3 ag	D3 antag	HepG2 tox	TGFb SMAD3 inh
Cc1ccc2c(c1)C(c1ccc(F)cc1)N(C(=O)c1ccc(OC(C)C)cc1)CC(=O)N2 (configuration not stated)	?	?	-28.3	/	-59.8%	0.0%
CCSc1nc(-c2ccccc2)nc2c1CCCC2	5.6%	i	12.2	0.8	-13.8%	-2.0%
Cc1cc(C(C)(C)C)ccc1OCCN1CCCC1	-12.0%	i	0.4	-64.3*	-18.1%	-18.3%
Cn1nc(-c2cccnc2)nc2c(=O)n(C)c(=O)nc1-2	/	/	/	/	2.82µM*	2.24µM*
Cc1nc2ccc(NC(=O)c3cccc(S(=O)(=O)N(C)c4ccccc4)c3)cc2s1	28.2µM*	?	-6.6	32.8	3.4%	?
O=C(NCCc1nnc2n1CCN(Cc1ccc3c(c1)CCO3)CC2)c1ccco1	/	i	/	/	/	/
NS(=O)(=O)c1ccc(CCN2C(=O)/C(=C\c3ccc(Cl)cc3)SC2=S)cc1	25.1µM*	/	1.4	-15.4	1.0%	-14.9%
CCCCCC[C@@H](CCC)C(=O)O	-12.7%	i	2.3	/	/	/
O=C(CCc1ccccc1)NC(NC(=S)Nc1ccc(Br)cc1)C(Cl)(Cl)Cl (configuration not stated)	?	i	-13.8	-90.8*	-47.1%	?
CCOC(=O)c1c(C)[nH]c(C)c1S(=O)(=O)N1CCCC(C(=O)N2CCN(c3ccc(Cl)cc3)CC2)C1 (configuration not stated)	?	?	12.9	/	-19.5%	?
COc1ccc(C(=O)Nc2cc(S(=O)(=O)c3ccc(Cl)cc3)c(O)c(C)c2C)cc1	1.4%	i	-14.7	/	-22.5%	?
Fc1ccc(-c2nc3n(n2)Cc2ccccc2-3)cc1	52.2%	i	-7.2	-0.7	8.91µM*	?
COc1ccc(Br)cc1CNC(=O)c1cc(=O)[nH]c2ccc(S(=O)(=O)N3CCCCC3)cc12	/	/	-11.4	/	-16.0%	-14.8%
Cc1ccc(S(=O)(=O)O/N=C2\CCCc3ccccc32)cc1	-4.1%	i	-0.3	-20.8	4.6%	6.5%
Cc1ccc(OCc2nc(-c3ccc(C(=O)NCCc4ccc(Cl)cc4)cc3)oc2C)cc1	-6.5%	i	-5.1	/	-3.9%	6.3%
CCOc1ccccc1CNC(=O)c1ccc(Cn2c(=O)c3cccn3c3cccnc32)cc1	/	/	-2.4	/	-22.9%	-8.3%
Cc1ccc(C2=NN(C(=O)CCC(=O)O)C(c3cccc([N+](=O)[O-])c3)C2)cc1 (configuration not stated)	1.6%	i	-15.5	-57.6*	-21.1%	-13.1%
CCCCn1cnc2cc(NCc3ccc(OCC)cc3)ccc21	8.4%	i	-17.6	/	-34.1%	10µM*
CCC(c1nnc(SCC(=O)N2CC(=O)Nc3ccccc32)n1Cc1ccccc1)N(C)C (configuration not stated)	-2.4%	i	-4.4	0.0	4.6%	2.0%
CCOC(=O)c1cc(-c2ccccc2)n(CCC(=O)Nc2ccc(Cl)c(C(F)(F)F)c2)c1C	/	/	2.6	/	11.2µM*	3.55µM*
c1ccc(-n2ncc3c(N4CCN(CCOc5cccc6ccccc56)CC4)ncnc32)cc1	-19.9%	i	40.4*	-10.2	-9.2%	-1.3%
O=C(c1ccc(Cl)c(S(=O)(=O)NCc2ccccc2)c1)N1CCN(c2ccccn2)CC1	-18.6%	?	15.5	-70.7*	5.5%	-24.5%
Cc1ccc(C(=O)N2CCN(Cc3ccc4c(c3)OCO4)CC2)cc1C	-22.6%	i	-24.6	-62.5*	-13.7%	-28.1%
COc1ccccc1NC(=O)CSc1nnc(NC(=O)NC2CCCCC2)s1	/	/	-1.6	/	-17.3%	17.8µM*
COc1cc2oc3cc(C#Cc4ccc(N)cc4)ccc3c(=O)c2cc1OC	?	/	57.1*	103.1	-28.2%	?
SMILES	ATXN2 expr inh	S2 tox	D3 ag	D3 antag	HepG2 tox	TGFb SMAD3 inh
Cc1ccc2nc(-c3ccccc3)c(Cc3cccc(Cl)c3)n2c1	-25.3%	?	-12.2	-4.8	-49.9%	14.1µM*
Cn1nc(-c2ccc(F)cc2)nc2c(=O)n(C)c(=O)nc1-2	/	/	/	/	0.891µM*	0.891µM*
CC(C)CC(=O)NC(=S)Nc1nc(-c2cccc3ccccc23)cs1	0.1%	i	-8.6	-73.4*	-12.7%	?
CNC(=O)/C=C1\NC(C)(C)Cc2c1ccc1ccccc21	-11.6%	i	2.3	24.7	-1.1%	3.7%
Cc1ccccc1NC(=O)c1nc(S(=O)(=O)Cc2ccccc2F)ncc1Cl	/	/	/	/	5.62µM*	4.47µM*
O=S1(=O)CCO[C@H]2CCCC[C@@H]2N1Cc1ccccc1F	/	/	/	/	-2.7%	-14.5%
CCCCCCCCCCCC(=O)OC[C@@H](O)C1OC[C@H](O)[C@H]1O (some centres not stated)	/	/	2.1	/	/	/
Cc1ccccc1N1C(S)=C(C#N)C(=O)NC1c1cccs1 (configuration not stated)	-2.0%	i	-2.0	-72.7*	0.8%	-12.0%
CCn1cc(C(=O)N2CCN(c3ccc(F)cc3)CC2)c(=O)c2cc(S(=O)(=O)N3CCOCC3)ccc21	-10.7%	i	-11.1	/	-22.0%	?
Cc1ccc(S(=O)(=O)NNC(=O)C2CCN(Cc3ccccc3)CC2)cc1	6.6%	i	-10.4	-63.0*	0.1%	2.8%
O=[N+]([O-])c1cccc(-c2nc(-c3ccccn3)no2)c1	/	i	5.1	13.7	-44.3%	-16.2%
O=C1OC(c2ccccc2)=C/C1=C/N1CCOCC1	25.1%	i	-7.3	-54.7*	-40.7%	1.4%
Cc1cccc(-n2c(SCC(=O)Nc3ccc(C)c(C)c3)nc3n[nH]c(C)c3c2=N)c1	/	/	-1.8	/	-26.5%	?
CC[C@]12c3[nH]c4cc(-c5ccco5)ccc4c3CCN1C(=O)[C@@H](CC(=O)NCCCOC)C[C@@H]2C(=O)N1CCN(C(=O)c2ccco2)CC1	1.7%	i	43.3*	-0.3	-15.0%	?

From PubChem
